Screening data deposited in PubChem BioAssay by National Center for Advancing Translational Sciences (NCATS).
HCV inhibitor – qHTS Assay for Inhibitors of Hepatitis C Virus (HCV). Huh7.5.1 HCVcc-Cre infection, luciferase reporter, 44 h. Potency, µM (top dose mostly 41.8 µM), usual class: inhibitors. 340,000 tested, 3.4% active. AID 651820, 2012; active = well fitted inhibition curve with a large enough effect; inconclusive = small, poorly fitted or top-dose-only effect, or another doubt; inactive = no such curve, though single readings can be large or run the other way
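Cells seeded at 1,000/well and cultured 4 h, then compounds added followed by HCVcc-Cre virus (~0.5 moi). After 44 h further culture, luciferase substrate was added, plates held 15 min at room temperature, and luminescence read for 15 sec.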
VACV Venus inh – qHTS for Stage-Specific Inhibitors of Vaccinia Orthopoxvirus: Venus Reporter Primary qHTS | AID 720580, 2013 | Vaccinia virus Venus reporter expression, fluorescence | 330,000 tested, 0.46% active | Potency, µM (titrated, usually from 36.5 µM), most hits filed as inhibitors; calls by dose curve; tested in A549 cells; note: nearly all actives have a fitted effect of over 30% in size
Lassa entry inh – qHTS for Inhibitors of binding or entry into cells for Lassa Virus; Lassa virus pseudotype entry inhibition, cell reporter; Potency, µM (doses to about 37.9 µM), hits mostly inhibitors; 300,000 tested, 1.2% active; calls by dose curve; tested in HEK293 cells; note: nearly all actives have a fitted effect of over 50% in size
MARV entry inh – qHTS for inhibitors of binding or entry into cells for Marburg Virus | Marburg virus pseudotyped entry inhibition, cell reporter | 300,000 tested, 1.8% active | Potency, µM (titrated, usually from 37.8 µM), actives largely listed as inhibitors; calls by dose curve; tested in HEK293 cells
VACV mCherry inh – qHTS for Stage-Specific Inhibitors of Vaccinia Orthopoxvirus: mCherry Reporter Primary qHTS; Vaccinia virus mCherry reporter infection, fluorescence; Potency, µM (series often up to 36.5 µM), usual class: inhibitors; 310,000 tested, 0.63% active; AID 720579, 2013; calls by dose curve; tested in A549 cells; note: nearly all actives have a fitted effect of over 35% in size
A number is an active result; i = inactive; ? = inconclusive; nt = no result shown; [ ] = remark or other dose. Sampled rows, rich in hits. Any-hit rate of the full collection: about 4.6%.

SMILES | HCV inhibitor | VACV Venus inh | Lassa entry inh | MARV entry inh | VACV mCherry inh
CCOC(=O)c1oc2ccc(Br)cc2c1COC(=O)C1=COCCO1 | 25.1µM | i | i | i | i
CC1=C[C@@H](COCc2ccccc2)O[C@@]2(C1)C(=O)N(Cc1ccccc1C(F)(F)F)c1ccccc12 | nt | nt | nt | i | nt
O=S(=O)(Nc1c(S(=O)(=O)c2ccccc2)c2nc3ccccc3nc2n1C1CCCCC1)c1ccccc1 | i | 10µM | i | i | 13µM
COc1ccc(F)cc1C(=O)C1CCCN(Cc2cnc(C)s2)C1 (stereo unspecified) | i | nt | nt | nt | nt
Cc1nc(N=Nc2cc(S(=O)(=O)O)c3cc([N+](=O)[O-])cc(S(=O)(=O)O)c3c2)c(COP(=O)(O)O)c(C=O)c1O | nt | i | ? | 20µM | i
CC(=O)OC[C@H]1O[C@H](C#Cc2ccccc2Cl)C=C[C@H]1OC(C)=O | nt | nt | nt | i | nt
Cc1cc(O)c2c(c1)OC(C)(C)C1=C2CC(C)CC1 (stereo unspecified) | 12.6µM | nt | nt | nt | nt
CCCSC1=C(C#N)[C@H](c2ccc(OC)cc2)C2=C(CC(C)(C)CC2=O)N1 | nt | nt | nt | i | nt
Nc1ncnc2c1nc(Cl)n2[C@@H]1O[C@H](CO)[C@@H](O)[C@@H]1O | nt | 13µM | nt | nt | ?
COc1ccc(C(=O)/C=C/C(=O)N(CC(=O)NC2CCCCC2)Cc2cccs2)c(O)c1 | i | nt | nt | nt | nt
COc1cccc(N2CCN(Cc3nc4scc(-c5ccccc5)c4c(=O)[nH]3)CC2)c1 | 13µM | ? | ? | ? | ?
COC(=O)C1=C(C(=O)OC)[C@@H]2Nc3ccccc3[C@@]23C[C@@H](C(=O)OC)N(C(=O)Nc2ccccc2F)C3=N1 | nt | nt | nt | i | nt
Cc1ccc2c(c1)sc(-c1ccc(N(C)C)cc1)[n+]2C | 3.5µM | ? | nt | nt | ?
C=CCn1c(CSc2ccccc2[N+](=O)[O-])n[nH]c1=S | i | i | i | i | i
Cc1nnsc1C(=O)NC1CCCc2c1cnn2-c1ccccc1F (stereo unspecified) | ? | i | 0.5µM | ? | i
CC12CC3CC(C)(C1)CC(N)(C3)C2 | i | i | ? | 12.6µM | i
Cc1ccccc1C(=O)Nc1ccc(N2CCN(C)CC2)nc1 | i | i | i | i | i
O=C(c1cccc(COc2cccc3ccccc23)c1)N1CCCC1 | ? | nt | 8.2µM | ? | nt
CC(C)(C)c1ccc(C(=O)NCCOc2ccccc2)cc1 | i | i | ? | 1.58µM | i
COC(=O)c1ccccc1-c1cc(C)cc2c1OC(CNC(=O)c1occc1C)C2 (stereo unspecified) | nt | i | nt | nt | i
CC(NC(=O)c1ccc2ccccc2n1)c1ccc(Br)cc1 (stereo unspecified) | i | i | 5.6µM | ? | i
COc1cccc(/C=N/Nc2ncnc(N)c2[N+](=O)[O-])c1OC | i | nt | 8.2µM | ? | nt
CC(C)Cc1nc(N2CCNCC2)c(C#N)c2c1CCC2 | 3.2µM | i[7.34 µM] | i | ? | i[7.34 µM]
CN(C)c1ccc(/C=C/c2ccnc3ccccc23)cc1O | nt | i | nt | nt | i
C=C(C#CCCO)CCN1C=C(C(=O)OCC)C(c2ccccc2)NC1=O (stereo unspecified) | nt | nt | ? | i | nt
SMILES | HCV inhibitor | VACV Venus inh | Lassa entry inh | MARV entry inh | VACV mCherry inh
COC(=O)c1ccc(CN2C(=O)[C@]3(OCCC=C[C@@H]3C)c3ccccc32)cc1 | nt | nt | nt | i | nt
COc1ccc(C[C@H]2CN3C(=NC[C@@H]3Cc3ccc(O)cc3)N2C[C@H](C)NC(=O)c2ccc(C)c(Br)c2)cc1 | ? | 13µM | nt | nt | ?
O=C(CSc1n[nH]c(-c2ccc(Cl)cc2Cl)n1)Nc1ccccn1 | i | i | i | i | i
COc1ccc(N2CCN(C(=O)Cn3cnc4sc(C)c(S(=O)(=O)N5CCCCC5)c4c3=O)CC2)cc1 | nt | i | ? | i | i
CC(OC(=O)C1CC(=O)N(Cc2ccco2)C1)C(=O)Nc1cccc(C#N)c1 (stereo unspecified) | i | i | i | i | i
O=C(CSc1n[nH]c(-c2ccccn2)n1)Nc1ccc(Cl)cc1 | 5.01µM | i | ? | ? | 7.94µM
COCCN(CC(=O)NC1CCCCC1)C(=O)/C=C/C(=O)c1ccc(OC)cc1O | ? | i | 13µM | 11µM | i
COc1ccc(C(=O)c2c(C(F)(F)F)oc3c2C(=O)c2ccccc2C3=O)cc1 | 1.6µM | 4µM | ? | 3.2µM | nt
COCc1ccc(CN2Cc3ccccc3OC(c3ccccc3F)C2)o1 (stereo unspecified) | nt | i | nt | nt | i
Cc1ccc2nc(-c3ccc(NS(C)(=O)=O)cc3)cc(-c3ccccc3)c2c1 | ? | nt | i | i | nt
O=C(CSc1n[nH]c(-c2ccncc2)n1)Nc1ccccc1 | i | i | i | i | i
COc1ccc(CC2=CC(=O)c3ccccc3C2=O)cc1 | 22µM | nt | nt | nt | nt
COc1ccc(-n2cc(C(=O)c3ccccc3O)cn2)cc1 | i | i | 4µM | ? | i
O=C(NCc1ccccc1F)c1ccc2ccccc2n1 | i | i | ? | i | i
COCCCNC(=O)c1ccc2nc(Cc3ccc(OC)cc3)oc2c1 | i | i | ? | ? | i
CCCCOc1ccc(C(=O)NCC(=O)NCCOc2ccccc2OC)cc1 | 12.6µM | nt | nt | nt | nt
COc1cccc(C=NNc2ccc([N+](=O)[O-])cn2)c1OC | i | i | i | i | i
Cc1ccc(-n2ncc(C(=O)NCc3ccccc3)c2C2CCN(C(=O)OC(C)(C)C)CC2)cc1 | nt | i | ? | nt | i
CCCOc1ccc(/C(O)=C2\C(=O)C(=O)N(CCN(C)C)[C@H]2c2ccncc2)cc1 | nt | nt | nt | i | nt
Cc1ccc(C(=O)N[C@@H](C)CN2C3=NC[C@@H](Cc4ccccc4)N3C[C@H]2Cc2ccc(O)cc2)cc1Br | i | ? | nt | nt | ?
Cc1ccc(NC(=O)N(Cc2c[nH]c3ccccc23)C2CCCCCC2)cc1C | nt | i | 2.5µM | ? | ?
CCC1(C2CCN(Cc3c(C)[nH]c4ccccc34)CC2)NC(=O)N(Cc2ccc3c(c2)OCO3)C1=O (stereo unspecified) | nt | i | nt | nt | i
Cc1ccc(C(=O)NCCSc2ccccc2)cc1S(=O)(=O)Nc1ccccc1 | ? | nt | ? | 23.1µM | nt
CC(C)NC(=O)Cn1c(SCC(=O)NC2CCCC2)nc2ccccc21 | i | i | i | i | i
CN1CCN(c2ccc(NC(=O)c3ccc(C(F)(F)F)cc3)cn2)CC1 | 11.2µM | i | ? | ? | i
SMILES | HCV inhibitor | VACV Venus inh | Lassa entry inh | MARV entry inh | VACV mCherry inh
Cc1cc(OC(=O)c2ccco2)c2c3c(c(=O)oc2c1)CCCC3 | ? | i | ? | 11µM | i
O=C(NCCCN1CCOCC1)c1cc2c(=O)[nH]c3ccccc3c2s1 | i | i | i | 10µM | i
Cc1cnc(C(=O)NCc2c(C)ncc3c2CCN(C(=O)/C=C/c2cccs2)C3)cn1 | nt | i | nt | nt | i
NC12CC3CC(CC(C3)C1)C2 | i[8.37 µM] | i | i | ? | i
Cc1cc(C)cc(-n2ncc3c2CCCC3NC(=O)C2(C(N)=O)CC2)c1 (stereo unspecified) | ? | i | i | ? | i
CC[n+]1c(/C=C/N(C)c2ccccc2)n(-c2ccccc2)c2ccc(-c3nc4ccccc4s3)cc21 | 5.6µM | 4.5µM | 2.5µM | ? | ?
